Screens deposited in PubChem by National Center for Advancing Translational Sciences (NCATS).
TGFb inhibitor = qHTS for Inhibitors of TGF-b; HepG2 CAGA-GFP TGF-b/SMAD3 reporter, GFP fluorescence, 18 h; TGF-beta stimulated, 500 pg/mL final; Potency, µM (highest dose often 46.1 µM), actives largely listed as inhibitors; 410,000 tested, 1.2% active; further: nearly all actives have a fitted effect of over 65% in size
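Smad-responsive CAGA-GFP expression was quantified in HEPG2 cells exposed to compounds and 500 pg/mL final TGF-beta for 18 h at 37 degrees C; unstimulated wells defined full inhibition.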
HepG2 viability = qHTS for Inhibitors of TGF-b: Cytotox Counterscreen; Potency, µM (top dose mostly 46.1 µM), most hits filed as cytotoxic; AID 588856, 2011; 410,000 tested, 0.76% active; HepG2 CAGA-GFP viability, ATP luminescence, 18 h
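HepG2 CAGA-GFP cells (1000/well, DMEM with 1% FBS) received compound, then TGF-beta at 500 pg/mL final, and were incubated 18 hours at 37 degrees C. Viability was read by CellTiter-Glo luminescence. Media-only wells were set as complete cell-killing and DMSO as no toxicity.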
IL-1B inflam inh = qHTS for Inhibitors of Inflammasome Signaling: IL-1-beta AlphaLISA Primary Screen; 360,000 tested, 4.7% active; THP-1 LPS/ATP IL-1B secretion, AlphaLISA, 16 h; stronger effect = lower value; activity change, % at 57.5 µM; in the data active means activity change below about -50%; inconclusive means mostly about -30% to -49%
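Secreted IL-1B measured by AlphaLISA bead assay after 16 h compound exposure of THP-1 cells; compounds (final up to 57.5 uM) added 1 h before LPS (250 ng/mL) and ATP (1.25 mM) stimulation; lower signal means less secretion.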
TDP1 cell CPT = qHTS for Inhibitors of human tyrosyl-DNA phosphodiesterase 1 (TDP1): qHTS in cells in presence of CPT; chicken DT40 Tdp1-/-;hTDP1 cells + 20 nM CPT, ATP luminescence, 48 h; Potency, µM (doses to about 46.2 µM), usual class: inhibitors; 420,000 tested, 12% active; AID 686979, 2013; further: nearly all actives have a fitted effect of over 55% in size
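Cell growth measured by CellTiter-Glo luminescence after a minimum 48 h, 37 C compound exposure with 20 nM CPT in Tdp1-knockout DT40 cells stably expressing hTDP1, seeded 400/well; qHTS titration format.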
ASM inhibitor = Inhibitors of Secretory Acid Sphingomyelinase (S-ASM): qHTS; Sphingomyelin phosphodiesterase (Homo sapiens), P17405; placental ASM, HMU-PC fluorogenic substrate, 60 min; Potency, µM (series often up to 57.5 µM), actives largely listed as inhibitors; 340,000 tested, 0.006% active
Target sequence (P17405 47-631 limits assumed): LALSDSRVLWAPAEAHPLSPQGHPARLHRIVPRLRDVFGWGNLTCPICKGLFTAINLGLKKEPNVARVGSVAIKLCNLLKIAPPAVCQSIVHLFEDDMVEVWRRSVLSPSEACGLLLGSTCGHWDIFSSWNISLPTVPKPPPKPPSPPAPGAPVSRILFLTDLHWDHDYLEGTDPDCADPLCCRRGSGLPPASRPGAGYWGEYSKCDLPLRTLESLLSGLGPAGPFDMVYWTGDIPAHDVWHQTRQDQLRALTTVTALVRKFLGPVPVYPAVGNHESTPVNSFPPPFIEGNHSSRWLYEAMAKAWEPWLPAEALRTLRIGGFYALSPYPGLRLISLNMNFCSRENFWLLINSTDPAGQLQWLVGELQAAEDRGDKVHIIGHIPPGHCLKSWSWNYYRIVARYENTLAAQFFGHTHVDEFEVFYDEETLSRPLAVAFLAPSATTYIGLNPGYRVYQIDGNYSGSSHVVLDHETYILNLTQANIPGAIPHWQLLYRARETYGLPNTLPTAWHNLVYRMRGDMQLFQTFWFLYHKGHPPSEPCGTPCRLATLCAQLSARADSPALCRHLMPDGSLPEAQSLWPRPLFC
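qHTS format. ASM enzyme prepared from human placenta hydrolyses the fluorogenic substrate HMU-PC0 (9 uM final) over 60 min at 37 °C after a 10 min compound preincubation.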
DT40 TDP1 no CPT = qHTS for Inhibitors of human tyrosyl-DNA phosphodiesterase 1 (TDP1): qHTS in cells in absence of CPT. DT40 Tdp1-/- hTDP1 cells, no CPT, ATP luminescence, 48 h. Potency, µM (top dose mostly 46.2 µM), hits mostly inhibitors. 420,000 tested, 15% active. AID 686978, 2013; further: nearly all actives have a fitted effect of over 55% in size
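Seeded 400 DT40-hTDP1 cells/well (vehicle DMSO, no 20 nM CPT); pinned compounds; ≥48 hr at 37 °C; CellTiter-Glo luminescence as viability measure.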
Hits are given with their value; - = inactive; ? = inconclusive; . = not tested or not shown; [ ] = remark or other dose. Most compounds without a hit are left out; they make up all but 19% or so of the library. Unless noted, the call rests on the fitted dose curve; in most records, active means well fitted curve in the direction sought with a large enough effect; inconclusive means small, poorly fitted or top-dose-only effect, or another doubt; inactive means no such curve, though single readings can be large; an effect the other way counts as inactive or inconclusive.

SMILES | TGFb inhibitor | HepG2 viability | IL-1B inflam inh | TDP1 cell CPT | ASM inhibitor | DT40 TDP1 no CPT
Cc1cccc(CN2CCC(C(=O)Nc3ccc(Oc4cccnc4)cc3)CC2)c1 | ? | 11.2µM | - | ? | - | ?
Cc1ccnc(NS(=O)(=O)c2ccc(NC(=O)c3ccc([N+](=O)[O-])s3)cc2)n1 | ? | 11µM | - | ? | - | ?
COCCCNC(=O)c1cnn(-c2ncc3c(n2)-c2ccccc2CCC3)c1C | . | . | . | -[9.04 µM] | . | -
COc1cc(C(=O)Nc2scc(-c3ccccc3)c2C(=O)O)cc(OC)c1OC | - | - | - | ? | ? | 13µM
CC(C)CN(C(=O)COC(=O)CCSc1ccc(Cl)cc1)c1c(N)n(Cc2ccccc2)c(=O)[nH]c1=O | - | - | - | ? | . | 18.4µM
Cc1cc(C)cc(NC(=O)c2cc(C)nc3c2c(C)nn3-c2ccccc2)c1 | - | - | . | . | . | .
O=C(Nc1nnc(SCc2cc(=O)c3ccccc3[nH]2)s1)c1ccccc1 | - | - | . | 23µM | . | 7.3µM
CC(C)NC(=O)c1cnc2sc(N3CCCCCC3)nn2c1=O | ? | - | . | - | . | -
CCc1ccc(NC(=O)CS(=O)CC(=O)Nc2ccc(N3CCOCC3)cc2)cc1 (configuration not stated) | - | - | - | - | - | ?
CC(=O)Nc1nonc1-c1nnc(SCC(=O)Nc2ccc(C)c(Cl)c2)n1C | - | - | . | - | . | -
COc1cc(CNCCc2ccccc2F)ccc1OCC(=O)N1CCCCC1 | - | - | - | - | - | -
CC(C)c1cc(NC(=O)CCl)on1 | ? | - | -79 | 13µM | - | 9.2µM
CCn1c(=O)c2c(cnn2C)c2ccccc21 | - | - | - | 7.3µM | - | ?
COc1ccc(CCN2C(=O)c3ccccc3NC2c2cc(Cl)c(O)c(OC)c2)cc1 (configuration not stated) | - | - | - | 4.61µM | - | 4.11µM
COC(=O)C1CCN(C2CN(C3CCCCC3)S(=O)(=O)C2)CC1 (configuration not stated) | - | - | ? | - | . | -
Cc1cc(N2CCCC2)c(F)cc1/C=C\[N+](=O)[O-] | 11.2µM | - | -68.1 | 23.1µM | - | ?
COCCNC(=O)C(NC(=O)C1CCCCC1)C12CC3CC(CC(C3)C1)C2 (configuration not stated) | - | - | - | - | - | -
COc1ccc(CN2CCc3c(c(=O)n4ncc(C(=O)N5CCN(c6ccc(F)cc6)CC5)c4n3C)C2)cc1 | ? | - | . | 2.31µM | . | 1.84µM
CCOc1ccccc1NC(=S)N1CCN(c2nc(-c3ccc(F)cc3)cs2)CC1 | - | - | - | 20.6µM | - | 14.6µM
CC(=C/C(=O)O)/C(=C/c1ccccc1)C(=O)O | - | - | - | - | - | -
CCOC(=O)c1ccc(O)c(-n2cc3c(c2-c2ccccc2)c(=O)n(C)c(=O)n3C)c1 | - | - | - | ? | . | 15µM
Cc1ccc(C(=O)N/C(=C\c2ccc(-c3cccc([N+](=O)[O-])c3)o2)C(=O)NC(C)(C)C)cc1 | - | - | - | 15µM | - | 16µM
Cc1nc2ccc(NC(=O)c3sccc3C)cc2s1 | - | - | ? | - | - | ?
Cc1ccc(N(C(=O)c2ccccc2Cl)C2=NC(C)CS2)c(C)c1 (configuration not stated) | - | - | - | ? | ? | 18µM
O=C(NCc1ccccc1)C1=C[C@@H](c2csc3ccccc23)C[C@@H](OCCCCO)O1 | ? | - | - | 1.6µM | - | 1.6µM
SMILES | TGFb inhibitor | HepG2 viability | IL-1B inflam inh | TDP1 cell CPT | ASM inhibitor | DT40 TDP1 no CPT
COc1cccc(/C=C2\SC(=S)N(CCCC(=O)N3CCCCC3)C2=O)c1 | - | - | - | ? | - | ?
Cn1c(N2CCCC2)nc2c1c(=O)[nH]c(=O)n2C | - | - | - | - | - | -
COc1cc(/C=N\Nc2nc3ccccc3[nH]2)cc(OC)c1OC | ? | - | - | 20.6µM | - | 11.6µM
Cc1ccccc1Nc1nnc(-c2ccc(C)c(S(=O)(=O)NCC3CCCO3)c2)c2ccccc12 (configuration not stated) | - | - | . | ? | . | 13µM
O=C(NCCNc1ccc([N+](=O)[O-])cc1C(F)(F)F)c1ccc(F)cc1 | - | - | - | ? | - | ?
Cc1nn2c(=O)cc(COc3ccc(/C=C(\C#N)C(=O)Nc4ccccc4C)cc3)nc2s1 | - | - | . | - | . | ?
O=C(C1=NNCC1c1ccccc1)C1CO1 (configuration not stated) | - | - | ? | ? | - | -
CCOC(=O)c1cnc2ccc(OCC)cc2c1N1CCN(c2ccccc2)CC1 | ? | - | - | 20.6µM | ? | 25.9µM
CCOC(=O)c1c(C)oc2nc(C)nc(N3CCN(c4ccccc4F)CC3)c12 | - | - | . | 15µM | . | 7.3µM
CC(=O)N(C)c1ccc(NC(=O)Nc2ccccc2C)cc1 | - | - | - | - | - | -
CCCNC(=O)C1(C)CCCN(C(=O)c2cc(F)cc(F)c2)C1 (configuration not stated) | - | - | - | - | . | -
CN(C(=S)Nc1ccc(SC(F)F)cc1)c1ccc(O)cc1 | - | - | -53.6 | ? | - | ?
O=C(Nc1cc(Cl)cc(Cl)c1)c1cc(S(=O)(=O)NC2CCCC2)ccc1F | ? | - | . | ? | . | 21µM
Cc1c(S(=O)(=O)c2ccccn2)c(N)n(Cc2cccc(Cl)c2)c1C | - | - | - | ? | - | ?
COc1ccc(C)cc1N1C(=N)/C(=C2/Nc3ccccc3S2)C(c2ccccc2)C1=O (configuration not stated) | - | - | - | 6.51µM | - | 3.66µM
CCCCCCn1ccc(=N)cc1 | - | - | - | 0.21µM | - | 0.21µM
Cc1ccc(C)c(N2CCN(C(=O)C3CCCN(S(=O)(=O)c4ccc5c(c4)oc(=O)n5C)C3)CC2)c1 (configuration not stated) | - | - | . | 16µM | . | 12µM
CC(C)Cc1ccc(CN2CCCC(NC(=O)c3ccoc3)C2)cc1 (configuration not stated) | - | - | - | 11.6µM | - | 13µM
COc1ccc(C(NC(=O)CC(C)C)c2c(O)ccc3ccccc23)cc1 (configuration not stated) | ? | - | - | ? | - | ?
CCCCN(CC)CCNC(=O)c1cc2c(C)nc3ccccc3c2o1 | - | - | - | 16.4µM | - | 23.1µM
COc1ccc(S(=O)(=O)N2CCCCC2)cc1NC(=O)CNc1ccccc1C(C)=O | - | - | - | 23.1µM | - | ?
CC(C)N(C)C1=CC(=O)C(N(C)C(C)C)=CC1=O | - | - | - | 23µM | - | ?
